Experimental data from ChEMBL document CHEMBL4513216, “Probing the Open Global Health Chemical Diversity Library for Multistage-Active Starting Points for Next-Generation Antimalarials” (ACS Infect Dis, 2020).
About 8,600 (12%) of roughly 69,000 compounds showed an effect of 50% or more. Only a selection was taken, and strong results are over-represented in it overall.

Tested on: Plasmodium berghei
Assay: Screen against P. berghei liver stage (PbLuc), transformed with Luciferase, at 10uM
Type: functional, HepG2
Settings: tested at 10 uM

Row | Structure (SMILES) | INHIBITION [%]
1 | O=C(O)[C@@H]1CN(Cc2cnc(C3CCCCC3)nc2)C[C@H]1C1CC1 | 29.6
2 | CCOCC1CN(C(=O)N(C)C)Cc2nnn(CC3CC3)c21 (stereo not drawn) | -3.51
3 | Cc1noc(C)c1CN(C)Cc1csc(-c2ccc(F)cc2)n1 | 77.4
4 | O=C1CC2(CCCCN2C(=O)c2cccs2)CN1CC1CC1 (stereo not drawn) | 11.2
5 | Cc1nc(Nc2nnc(C)s2)cc(C2CCCN2S(C)(=O)=O)n1 (stereo not drawn) | 6.32
6 | CCn1nc(C)c2nnn(CC(=O)Nc3ccccc3)c(=O)c21 | 49.9
7 | CN1N=C(C(=O)N2CCCC(n3ccnc3)C2)CCC1=O (stereo not drawn) | 21.6
8 | Cc1nn(C)cc1S(=O)(=O)NCC(c1ccccc1Cl)N1CCCC1 (stereo not drawn) | 13.5
9 | Cc1cc(NCCSc2nccn2C)n2ncnc2n1 | 18.2
10 | Cn1cc(CCC(=O)NC(c2ccc(F)cc2)C(F)(F)F)cn1 (stereo not drawn) | -4.52
11 | c1ccc(N2CCC3(COCCN(Cc4cccs4)C3)C2)nc1 (stereo not drawn) | -7.28
12 | Cc1c(Cl)cccc1S(=O)(=O)N1C[C@H]2CC[C@@H](C1)N(C)C2=O | 0.546
13 | N#Cc1ccc(CNC(=O)NCCNC(=O)C2CCCC2)c(F)c1 | 52.8
14 | COC(=O)COn1c(OC)nc2ccccc2c1=O | 52.5
15 | CC1=C(C#N)C(=O)NC(=O)/C1=C\c1c(C)[nH]n(-c2ccc(Cl)cc2)c1=O | 11.5
16 | CN(Cc1nnc2n1CCC2)C(=O)c1ccc2c(c1)CCO2 | 26.4
17 | COCC(=O)NC1CCN(c2cccc(OC(F)(F)F)c2)C1=O (stereo not drawn) | 42.3
18 | O=C(c1ccncc1F)N1CC[C@@H]2OC(COCC3CC3)CC[C@@H]21 (stereo partly drawn) | 14.5
19 | O=C(CN1C(=O)CCNC1=O)N1CCOC(c2ccc(F)cc2)C1 (stereo not drawn) | -141
20 | c1cnn(CC2CCCN2Cc2cn3ccsc3n2)c1 (stereo not drawn) | 28
21 | CCOCCCn1c(NC(=O)c2ccc(C)nc2)nc2ccccc21 | 37.2
22 | Cc1nc(CN2CCCN(C(=O)c3cnccn3)CC2)cs1 | -16.4
23 | c1cc2c(c(-c3cc(N4CCOCC4)ncn3)c1)CCNC2 | 58.6

Row | Structure (SMILES) | INHIBITION [%]
24 | CC(c1cccc(-c2ncc(C#N)c(N)n2)c1)N(C)C (stereo not drawn) | -0.996
25 | O=C(Cn1ccc(C(=O)O)n1)Nc1c(Cl)cccc1Cl | 19.09
26 | CS(=O)(=O)c1ccc(CNC(=O)N2CCC(CO)CC2)cc1 | 17.4
27 | Cc1nc(CN(C)C2CCCN(c3cccnn3)C2)nc2ccccc12 (stereo not drawn) | 47
28 | CCOC(=O)CSc1nnc([C@@H](N)CC(C)C)o1 | 12.3
29 | COCc1cnc2n1CCN(C(=O)c1cc3ccccc3o1)C2C (stereo not drawn) | 62
30 | CC(C)N1CCc2[nH]nc(C(=O)N3CCN(C)CC3)c2C1 | 1.34
31 | O=C(CC1[C@H]2CN(c3ncccn3)C[C@@H]12)Nc1cccnc1 (stereo partly drawn) | 13.7
32 | c1cc(CNCc2ccc(-n3cncn3)nc2)cc(OC2CCCC2)c1 | 75.4
33 | Cc1nc(NC2CCOCC2)cc(C2CCN2S(C)(=O)=O)n1 (stereo not drawn) | 30.6
34 | CCn1cc(C(=O)N(C)[C@@H]2CC[C@@H](N3CCCC3)[C@@H]2O)c(C)n1 | 12.335
35 | Cc1nnc(N2CC[C@H]3C[C@H](C(=O)N4CCOCC4)O[C@H]3C2)s1 | 50
36 | CC(=O)N1CCC(N2CCC(c3nc(C)cc(C)n3)C2)CC1 (stereo not drawn) | 24.8
37 | Cc1n[nH]c(C)c1-c1cc(-c2cc[nH]c2)nc(N)c1C#N | 28
38 | CC1=N[C@@]2(CC[C@@H]3CN(S(=O)(=O)N(C)C)C[C@@H]32)C(=O)N1CC(C)C | 7.96
39 | CCc1nnc2n1CCN(Cc1cc(Cl)c3c(c1)OCCO3)C2 | 10.235
40 | CN(CCOc1cccc(S(C)(=O)=O)c1)c1ccccc1 | 81.1
41 | Cc1cc(NC(=O)CN2CCn3c(nnc3C(C)C)C2)no1 | 63.9
42 | O=S1(=O)NC2(CCCN(CCc3ccccc3)C2)COc2ccccc21 (stereo not drawn) | 24.2
43 | O=C1N(c2cccnc2)CCC12CCCN(Cc1cccnc1)C2 (stereo not drawn) | -52.3
44 | Cc1ccc(CNC(c2ccccc2)c2nccn2C)cc1C (stereo not drawn) | 54.9
45 | O=C(CN1CC(n2cccn2)C1)NCCCc1ccccc1 | 54.4
46 | Cc1noc(-c2ccc(N(C)Cc3ccncn3)nc2)n1 | 26.4

Row | Structure (SMILES) | INHIBITION [%]
47 | CCn1cnnc1C1CCN(C(=O)c2cccc(-n3cccc3)c2)CC1 | 20
48 | Cc1ccc(Oc2ncccc2C(=O)N(C)CCCN(C)C)cc1 | 30.3
49 | Cc1cc(N2CCOC(c3ccc(C(N)=O)cn3)C2)ncn1 (stereo not drawn) | 36.9
50 | O=C1CCCN1CCN1CCCC(c2ccn[nH]2)C1 (stereo not drawn) | -24.2
51 | CN1CCN(C(=O)c2cc3c(s2)CCN3C(=O)C2CC2)CC1 | -29.8
52 | O=S(=O)(CCN1CCN(c2ccccc2O)CC1)c1ccc(Br)cc1 | 18.9
53 | Cc1nn(C)c(C)c1CNCc1ccc(N2CCOCC2)nc1 | 32.8
54 | Cc1nn(C)c2cn(C(C)C(=O)NCc3ccncc3)nc12 (stereo not drawn) | 32.5
55 | COc1ccc(C[C@H]2CN(C(=O)C3CC3)CC[C@H]2OC)cc1 | 11.2
56 | O=c1ccc2c([nH]1)CCN(S(=O)(=O)c1ccc3c(c1)OCCO3)C2 | 26
57 | COc1ccc2[nH]cc(C(=O)N3C[C@@H](O)[C@H](N4CCCC4)C3)c2c1 | 11.8
58 | CCc1c(-c2ccccc2)nc2c(c(C)c(C)n2CCN(C)C)c1N | 45
59 | COc1cc(CN2CCCC[C@]3(C)NC(=O)CC[C@H]23)ccc1F | 23.9
60 | COc1ccc(-c2nnc(CN3CCCC3Cn3cncn3)o2)cc1 (stereo not drawn) | 45.1
61 | CN1CCN(Cc2cnc3n2CCN(CCc2ccccc2)C3)CC1 | -18.2
62 | CCc1cnc(C)nc1NC1CC(=O)N(CC)C1 (stereo not drawn) | 14.9
63 | CN(C)c1cc(CNC(=O)Nc2ccc(C#N)cc2)ccn1 | 22.1
64 | CCSc1ccc(C(=O)N2CCCCC2C(=O)N2CCCC2)cn1 (stereo not drawn) | 20.4
65 | Cc1noc(C)c1C(=O)NCC(c1cccc(F)c1)N(C)C (stereo not drawn) | -20.19
66 | Cn1cc(CNCCNc2ncc(Cl)cc2Cl)cn1 | -14.5
67 | c1cnnc(N2CCCC(NCc3nnc(-c4ccco4)o3)C2)c1 (stereo not drawn) | 31.8
68 | Cc1cc2cccc(C(=O)N3CCOC(CCN(C)C)C3)c2o1 (stereo not drawn) | 33
